Screening data deposited in PubChem BioAssay by several laboratories.
Rows were chosen to be rich in hits. Some 1.3% of all compounds tested hit in one or more screens of this group.
PvdQ acylase: blocks Pseudomonas aeruginosa PvdQ acylase activity; purified PvdQ acylase, fluorescence plate reader; inhibition, % at 10 µM; actives 0.063% (n = 340,000); AID 488965; in the data active means inhibition above about 30%, passing the limit was not always enough;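 further: 0% = vehicle neutral wells and 100% = reference inhibitor wells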
MOR-DOR ag-1: OPRM1-OPRD1 heterodimerization agonism. P35372+P41143. cells, luminescence. activation, % at 9.3 µM. actives 0.3% (n = 340,000);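 further: 0% = vehicle-treated cells and 100% = reference agonist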
CR mimetic SO: lowers age-related superoxide in aged yeast cells; S. cerevisiae aged cells, superoxide DHE fluorescence; hits give low values; superoxide response (% of plate mean), % at 10 µM; actives 0.18% (n = 330,000);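 active means superoxide response under a set limit, about three screen SD below normal, cut at about 65% in these data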;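 further: yeast aged for seven days with compound at 30 °C before DHE staining; 100% = average MFI of all compound-treated wells on the plate with controls excluded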
HTR5A ag ctr: HTR5A agonism, opioid heterodimer counter-screen | P47898 | activation, % at 9.3 µM | actives 0.61% (n = 340,000) | HTR5A agonist assay, luminescence, cell-based | AID 504692; in the data active means activation mostly above about 9.5%, no sharp cut-off; inactive means mostly below about 7.6%;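 further: 0% = cells with vehicle only and 100% = reference agonist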
Target sequence (P47898 whole entry, looked up): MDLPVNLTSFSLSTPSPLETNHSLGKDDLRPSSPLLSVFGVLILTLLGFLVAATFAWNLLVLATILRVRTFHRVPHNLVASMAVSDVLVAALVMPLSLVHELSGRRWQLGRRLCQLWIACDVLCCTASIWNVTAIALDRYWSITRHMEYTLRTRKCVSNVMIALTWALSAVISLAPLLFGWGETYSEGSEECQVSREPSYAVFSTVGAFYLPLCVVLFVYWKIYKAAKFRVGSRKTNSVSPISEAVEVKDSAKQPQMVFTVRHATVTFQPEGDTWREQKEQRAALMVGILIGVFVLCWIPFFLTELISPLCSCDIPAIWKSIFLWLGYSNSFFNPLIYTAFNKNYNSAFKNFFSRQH
OPRM1-OPRD1 inv: inverse agonist of human OPRM1-OPRD1 heterodimerization; actives 0.21% (n = 340,000); inhibition, % at 9.3 µM; P35372+P41143; cell-based MOR-DOR heterodimer luminescence, inverse agonism; in the data active means inhibition above about 22%, passing the limit was not always enough;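 further: 0% = cells with DMSO and 100% = wells without cells with DMSO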
HTR5A inv ag: HTR5A inverse agonism, opioid heterodimer counter-screen | P47898 | HTR5A cell line, luminescence | inhibition, % at 9.3 µM | actives 0.083% (n = 340,000) | AID 504634; in the data active means inhibition mostly above about 23%, no sharp cut-off; inactive means mostly below about 18%;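 further: 0% = cells with DMSO and 100% = no-cell wells with DMSO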
MOR-DOR ag-2: counter-screen for HTR5A agonists: OPRM1-OPRD1 heterodimerization agonism | shares compounds with HTR5A ag ctr | U2OS counter-screen cells, complementation luminescence, 3 h | activation, % at 9.3 µM | actives 13% (n = 800) | AID 504913
HTR5A ag conf: HTR5A (human) agonism, confirmation | activation, % at 9.3 µM | actives 17% (n = 800) | HTR5A agonist cell assay, luminescence | AID 504915 | shares compounds with HTR5A ag ctr; in the data active means activation above about 17%;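 further: 0% = cells with vehicle only and 100% = full reference agonist response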
* = called active by the depositor; . = not tested or not shown. Unless noted, no stated cut-off is given here; in the data, active means activation above about 18%; inactive means the rest.

SMILES	PvdQ acylase	MOR-DOR ag-1	CR mimetic SO	HTR5A ag ctr	OPRM1-OPRD1 inv	HTR5A inv ag	MOR-DOR ag-2	HTR5A ag conf
Cc1ccc(-c2csc(Cc3nc(-c4cc5ccccc5oc4=O)cs3)n2)cc1	4	3	127	-1	-18	2	.	.
CCCC[C@@H]1C=C(C(=O)O)[C@H](c2ccc(C#N)cc2)N1S(=O)(=O)c1ccc(C)cc1	-17	-3	113	4	12	-15	.	.
Fc1ccc(C(c2nnnn2C2CCCC2)N2CCN(Cc3ccccc3)CC2)cc1 (stereo unspecified)	-5	-1	.	18*	3	-40	6	1
O=C1Cc2cc(NS(=O)(=O)c3cc(F)ccc3F)cc3c2N1CCC3	-1	0	101	-6	3	15	.	.
O=C(Cc1ccc(Br)cc1)NCCc1ccc(Cl)cc1Cl	6	2	108	16*	-9	4	-5	-4
CC(C)(C)C(=O)N1CCC[C@H]1C(O)(c1ccccc1)c1ccccc1	-2	-2	89	-2	13	-4	.	.
COc1ccc(Cn2c(=O)[nH]c3cc(C(=O)Nc4ccc(N5CCN(C)CC5)cc4)ccc32)cc1	9	-2	100	-3	8	-11	.	.
Cc1ccc(C(=O)N2CCN(c3ncccn3)CC2)c(C)c1	-5	-1	98	2	4	-7	.	.
CCn1c(N2CCN(C(=S)NCCc3ccccc3)CC2)nc2ccccc21	1	-1	103	31*	3	-38	2	30*
O=C(CSc1ccc2c(c1)OCCO2)Nc1ccc(Cl)cn1	-11	1	105	0	-5	1	.	.
CC1CCCN(S(=O)(=O)c2ccc(C(=O)Nc3nnc(-c4ccccn4)o3)cc2)C1 (stereo unspecified)	5	-1	74	-2	4	13	.	.
O=C1C(Cl)=C(N2CCOCC2)C(=O)N1c1cccc(C(F)(F)F)c1	-12	0	105	14*	-2	-10	2	6
COc1ccc2[nH]cc(CCNC(=O)C3CCCCC3)c2c1	-15	-1	107	52*	7	-145	-2	-7
Cc1ccc(C(=O)NC(=S)Nc2ccc(-c3ccc(CO)o3)cc2)cc1	-7	-1	94	15*	6	-39	12	2
OC(CNCCc1ccccc1)COc1ccc(OCC(O)CNCCc2ccccc2)cc1 (stereo unspecified)	-6	-1	98	-3	7	2	.	.
Cc1oc(-c2ccc(Cl)cc2)nc1CN1CCC(C(=O)N2CCN(Cc3ccccc3)CC2)CC1	-5	5	102	16*	-26	-43	2	3
Cc1ccc(CN2C(=O)C(CC(C)C)Nc3ncnc(N4CCN(c5ccccc5)CC4)c32)cc1 (stereo unspecified)	-3	-1	89	5	8	9	.	.
COc1cc2nc(N3CCN(c4cc(C)ccc4C)CC3)nc(N)c2cc1OC	-5	14	106	17*	-79	-65	13	6
O=C(CNc1ccccc1Cl)N/N=C1\CCCc2ccccc21	-4	8	95	21*	-39	-10	20*	36*
CC1CCC2(CC1)NC(=O)N(CC(=O)NCCc1c[nH]c3ccccc13)C2=O (stereo unspecified)	-11	-1	114	-3	3	12	.	.
CC(C)(C)c1cc(C(=O)NNC(=O)Nc2ccccc2)n(Cc2ccccc2)n1	7	11	87	9	-56	-5	.	.
OCC#CCSc1nnc(-c2ccncc2)o1	1	-5	107	16*	20	-43	20*	2
C=CCn1c(SCC(=O)Nc2cc(NC(C)=O)ccc2OC)nnc1-c1ccccn1	-12	0	112	3	1	-7	.	.
O=C(Nc1ccccc1)c1ncoc1-c1ccc(Cl)cc1	11	3	100	19*	-14	-50	2	2
O=[N+]([O-])c1ccc(S(=O)(=O)NN=C2CCCCC2)cc1	-6	-1	.	15*	7	-55	2	4
SMILES	PvdQ acylase	MOR-DOR ag-1	CR mimetic SO	HTR5A ag ctr	OPRM1-OPRD1 inv	HTR5A inv ag	MOR-DOR ag-2	HTR5A ag conf
COc1ccc2c(Cl)c(-c3nnc(SCC(N)=O)n3C)sc2c1	-3	0	106	-2	-1	5	.	.
COc1ccc2cc(C(C)C(=O)O)ccc2c1 (stereo unspecified)	-8	-1	92	4	8	7	.	.
CCOc1ccccc1N(CC(=O)NCCSc1ccccn1)S(=O)(=O)c1ccccc1	-15	-1	104	25*	8	-72	126*	-3
CS(=O)(=O)N(CCCC(=O)N1CCCCCC1)c1cccc(Cl)c1	-1	-1	115	5	8	6	.	.
COc1ccc(/C(N)=N/OC(=O)c2cccs2)cc1	7	1	101	-4	-3	-5	.	.
O=c1c2c(nc(NCCO)n1CC1CCCCC1)-c1ccccc1CC21CCCC1	-5	2	103	-1	-13	-18	.	.
COc1ccc(C(=O)SC2=NCCS2)cc1OC	3	-3	101	1	14	-8	.	.
Cn1c(CCNC(=O)c2ccccc2F)nnc1SCC(=O)Nc1nncs1	-2	-1	90	20*	8	-56	2	3
FC(F)(F)c1cnc(N2CCN(C(=S)NCc3ccccc3)CC2)c(Cl)c1	-15	3	100	9	-15	-7	.	.
COc1ccc(NC(=S)N/N=C2\CC(C)(C)Oc3ccc(OC)cc32)cc1	1	1	109	19*	-7	-67	8	9
O=C(Nc1ccc2ccccc2c1)c1cc(F)c(F)cc1Cl	-6	4	91	-3	-21	9	.	.
Cc1cccc(C(=O)NNC(=O)c2c(O)c3ccccc3n(C)c2=O)c1	-19	2	93	19*	-10	-51	3	7
O=C(CSc1ccccc1)NCC1(N2CCCCC2)CCCCC1	-7	-1	90	17*	6	-8	23*	6
CCc1cc(C(=O)Nc2nc(-c3ccccn3)cs2)sc1C	-10	0	80	-2	1	5	.	.
CC(C)(C)NC(=O)NC(=O)COC(=O)CNC(=O)c1cccc(F)c1	-1	0	90	15*	1	-1	56*	26*
Cc1ccc(SCCC(=O)Nc2ccccc2C(=O)NC(C)C)cc1	1	-1	92	17*	5	-42	3	-2
O=C(Oc1ccc(N2C(=O)CCC2=O)cc1)c1ccccc1Cl	4	-3	81	3	14	12	.	.
Cc1ccc(OCC(=O)N(C)CC(=O)Nc2ccc(Cl)c(C(F)(F)F)c2)c([N+](=O)[O-])n1	6	2	95	15*	-6	-37	-3	-6
O=C(NCc1ccc2c(c1)OCO2)C1CC(=O)N(CCc2ccc(F)cc2)C1 (stereo unspecified)	-9	1	122	16*	-12	-48	-1	-3
